Data taken from PubChem BioAssay AID1159580 (chemical genetic matrix, 2015).
Several values for one entry are separate records, joined by “and”; a condition that tells them apart may be missing. Identical values can stand only once. The whole screen tested about 5,500 compounds, of which about 2,000 (36%) were called active. Roughly 18% stayed inconclusive and do not appear here. No stated cut-off is given here; in the data, active means normalized growth mostly below about 0.91 (no sharp cut-off); inconclusive means no clear call, values can overlap the other calls; inactive means mostly above about 0.92. This is one part of the list.

Test: chemical genetic growth profiling, strain panel (AID 1159580);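 further: tested at 20 µM; growth read once vehicle control cultures reached saturation at 30 °C; 1 = growth at the plate median or of vehicle wells; lower values mean less growth of the strain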
Conditions: S. cerevisiae deletion strains, growth OD

Measured: normalized growth

Cc1cc(NC(=O)C2=C(O)c3ccccc3S(=O)(=O)N2C)no1
active: locus YDL185W, strain tfp1, hits give low values 0.876
inactive: locus YAL021C, strain ccr4, hits give low values 0.959 | locus YAL026C, strain drs2, hits give low values 0.97 | locus YAL030W, strain snc1, hits give low values 0.969 | locus YBL061C, strain skt5, hits give low values 0.965 | locus YBR009C, strain hhf1, hits give low values 0.961 | locus YBR021W, strain FUR4, hits give low values 1.01 | locus YBR023C, strain chs3, hits give low values 0.967 | locus YBR171W, strain sec66, hits give low values 0.926 | locus YBR229C, strain ROT2, hits give low values 0.991 | locus YBR231C, strain swc5, hits give low values 0.972 | locus YBR279W, strain paf1, hits give low values 0.992 | locus YCL011C, strain gbp2, hits give low values 0.982 | locus YCL016C, strain dcc1, hits give low values 0.968 | locus YCL029C, strain bik1, hits give low values 0.958 | locus YCL069W, strain vba3, hits give low values 0.963 | locus YCR088W, strain abp1, hits give low values 0.964 | locus YDL005C, strain med2, hits give low values 0.984 | locus YDL035C, strain GPR1, hits give low values 0.981 | locus YDL040C, strain nat1, hits give low values 0.964 | locus YDL074C, strain BRE1, hits give low values 1.03 | locus YDL101C, strain DUN1, hits give low values 0.997 | locus YDL134C, strain PPH21, hits give low values 0.995 | locus YDL192W, strain arf1, hits give low values 0.952 | locus YDR001C, strain nth1, hits give low values 0.95 | locus YDR069C, strain doa4, hits give low values 0.99 | locus YDR101C, strain arx1, hits give low values 1.01 | locus YDR137W, strain rgp1, hits give low values 1 | locus YDR150W, strain NUM1, hits give low values 0.975 | locus YDR159W, strain sac3, hits give low values 0.983 | locus YDR162C, strain NBP2, hits give low values 0.961 | locus YDR195W, strain ref2 0.965 | locus YDR297W, strain sur2, hits give low values 0.973 | locus YDR318W, strain mcm21, hits give low values 0.966 | locus YDR334W, strain swr1, hits give low values 0.963 | locus YDR335W, strain msn5, hits give low values 0.964 | locus YDR388W, hits give low values 0.945 | locus YDR392W, strain spt3, hits give low values 0.905 | locus YDR502C, strain sam2, hits give low values 0.98 | locus YEL003W, strain gim4, hits give low values 0.959 | locus YEL037C, strain rad23, hits give low values 0.961 | locus YEL061C, strain CIN8 (second series), hits give low values 0.951 | locus YEL061C, strain CIN8, hits give low values 0.977 | locus YER015W, strain faa2, hits give low values 0.98 | locus YER016W, strain bim1, hits give low values 0.946 | locus YER110C, hits give low values 0.937 | locus YER111C, strain swi4, hits give low values 0.962 | locus YER155C, strain BEM2 (second series), hits give low values 0.976 | locus YER155C, strain BEM2, hits give low values 0.975 | locus YER167W, strain BCK2, hits give low values 0.985 | locus YFR010W, strain ubp6, hits give low values 1 | locus YGL078C, strain dbp3, hits give low values 0.965 | locus YGL086W, strain mad1, hits give low values 0.999 | locus YGL167C, strain pmr1, hits give low values 0.978 | locus YGL173C, strain kem1, hits give low values 0.984 | locus YGL227W, strain vid30, hits give low values 0.973 | locus YGL240W, strain doc1, hits give low values 0.995 | locus YGL248W, strain PDE1, hits give low values 0.994 | locus YGL253W, strain hxk2, hits give low values 0.957 | locus YGR078C, strain PAC10, hits give low values 0.995 | locus YGR135W, strain pre9, hits give low values 0.929 | locus YGR252W, strain gcn5, hits give low values 0.998 | locus YHR013C, strain ard1, hits give low values 0.98 | locus YHR027C, strain rpn1, hits give low values 0.97 | locus YHR030C, strain SLT2, hits give low values 0.965 and 0.916 | locus YHR079C, strain IRE1 (second series), hits give low values 0.939 | locus YHR079C, strain IRE1, hits give low values 0.93 | locus YHR094C, strain hxt1, hits give low values 0.945 | locus YHR129C, strain ARP1, hits give low values 0.972 | locus YHR142W, strain chs7, hits give low values 0.991 | locus YHR200W, strain rpn10, hits give low values 0.947 | locus YIL066C, strain RNR3, hits give low values 1.01 | locus YIL073C, strain SPO22, hits give low values 0.881 | locus YIL125W, strain kgd1, hits give low values 0.939 | locus YIR030C, strain dcg1, hits give low values 0.928 | locus YJL092W, strain hpr5, hits give low values 0.97 | locus YJL095W, strain BCK1 (second series), hits give low values 0.971 | locus YJL095W, strain BCK1, hits give low values 1.01 and 0.962 | locus YJL115W, strain asf1, hits give low values 0.966 | locus YJL129C, strain trk1, hits give low values 0.924 | locus YJL134W, strain LCB3, hits give low values 0.965 | locus YJL154C, strain vps35, hits give low values 0.939 | locus YJL164C, strain tpk1, hits give low values 0.974 | locus YJL166W, strain qcr8, hits give low values 1 | locus YJL168C, strain set2, hits give low values 0.953 | locus YJL187C, strain SWE1 (second series), hits give low values 1 | locus YJR043C, strain POL32, hits give low values 1.02
